Where “and” joins values, the source holds several entries; their conditions need not be identical. Equal values may be shown once.
Assays:
[1] = molecular target: Serine/threonine-protein kinase pim-2 (Homo sapiens) (UniProt Q9P1W9); details: at 1 µM;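 further: each value is a mean of the inhibition measurements against the kinase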
[2] = molecular target: Serine/threonine-protein kinase pim-3 (Homo sapiens) (UniProt Q86V86); details: at 0.1 µM
[3] = molecular target: Serine/threonine-protein kinase pim-3 (Homo sapiens) (UniProt Q86V86); details: at 1 µM
[4] = molecular target: T1, MAP kinase-activated protein kinase 5 (Homo sapiens) (UniProt Q8IW41); details: at 0.1 µM
T1 sequence (whole entry): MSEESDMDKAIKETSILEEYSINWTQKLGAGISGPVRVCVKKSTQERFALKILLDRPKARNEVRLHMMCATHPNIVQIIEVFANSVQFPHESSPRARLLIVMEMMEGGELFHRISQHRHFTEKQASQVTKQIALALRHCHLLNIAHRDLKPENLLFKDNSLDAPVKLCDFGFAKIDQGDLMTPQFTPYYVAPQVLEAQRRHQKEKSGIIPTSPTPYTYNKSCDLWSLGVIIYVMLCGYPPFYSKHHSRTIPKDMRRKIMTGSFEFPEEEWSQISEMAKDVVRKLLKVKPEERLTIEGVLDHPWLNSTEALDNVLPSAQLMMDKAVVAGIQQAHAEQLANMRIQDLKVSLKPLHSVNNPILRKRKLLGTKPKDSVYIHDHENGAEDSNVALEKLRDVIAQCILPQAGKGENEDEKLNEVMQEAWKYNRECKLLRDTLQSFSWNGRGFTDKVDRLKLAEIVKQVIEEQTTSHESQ

[5] = molecular target: T1, MAP kinase-activated protein kinase 5 (Homo sapiens); details: at 1 µM
[6] = molecular target: Serine/threonine-protein kinase SIK1 (Homo sapiens) (UniProt P57059); details: at 0.1 µM
Serine/threonine-protein kinase SIK1 (Homo sapiens), sequence (P57059 whole entry): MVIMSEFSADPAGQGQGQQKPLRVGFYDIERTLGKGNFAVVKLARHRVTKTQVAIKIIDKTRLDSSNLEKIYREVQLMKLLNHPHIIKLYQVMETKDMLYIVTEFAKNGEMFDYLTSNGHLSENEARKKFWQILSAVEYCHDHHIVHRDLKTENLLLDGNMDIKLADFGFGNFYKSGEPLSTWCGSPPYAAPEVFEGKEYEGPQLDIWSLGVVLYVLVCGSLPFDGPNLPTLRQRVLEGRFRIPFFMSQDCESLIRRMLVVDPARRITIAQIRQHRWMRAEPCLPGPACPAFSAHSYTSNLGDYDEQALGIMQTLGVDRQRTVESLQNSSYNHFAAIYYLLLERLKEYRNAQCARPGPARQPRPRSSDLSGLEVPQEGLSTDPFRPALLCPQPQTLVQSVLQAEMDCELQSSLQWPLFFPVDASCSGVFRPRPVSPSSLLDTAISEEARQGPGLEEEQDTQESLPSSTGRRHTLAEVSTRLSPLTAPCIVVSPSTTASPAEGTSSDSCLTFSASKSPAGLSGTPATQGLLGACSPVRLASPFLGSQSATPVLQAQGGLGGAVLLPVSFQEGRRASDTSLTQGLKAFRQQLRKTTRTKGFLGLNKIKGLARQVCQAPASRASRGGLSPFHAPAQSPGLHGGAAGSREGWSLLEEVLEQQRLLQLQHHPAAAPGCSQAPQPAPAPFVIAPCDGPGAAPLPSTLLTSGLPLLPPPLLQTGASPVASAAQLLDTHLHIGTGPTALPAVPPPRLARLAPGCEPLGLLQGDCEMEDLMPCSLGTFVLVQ

[7] = molecular target: Serine/threonine-protein kinase SIK1 (Homo sapiens) (UniProt P57059); details: at 1 µM
[8] = molecular target: Serine/threonine-protein kinase SIK2 (Homo sapiens) (UniProt Q9H0K1); details: at 0.1 µM
Serine/threonine-protein kinase SIK2 (Homo sapiens), sequence (Q9H0K1 whole entry, looked up): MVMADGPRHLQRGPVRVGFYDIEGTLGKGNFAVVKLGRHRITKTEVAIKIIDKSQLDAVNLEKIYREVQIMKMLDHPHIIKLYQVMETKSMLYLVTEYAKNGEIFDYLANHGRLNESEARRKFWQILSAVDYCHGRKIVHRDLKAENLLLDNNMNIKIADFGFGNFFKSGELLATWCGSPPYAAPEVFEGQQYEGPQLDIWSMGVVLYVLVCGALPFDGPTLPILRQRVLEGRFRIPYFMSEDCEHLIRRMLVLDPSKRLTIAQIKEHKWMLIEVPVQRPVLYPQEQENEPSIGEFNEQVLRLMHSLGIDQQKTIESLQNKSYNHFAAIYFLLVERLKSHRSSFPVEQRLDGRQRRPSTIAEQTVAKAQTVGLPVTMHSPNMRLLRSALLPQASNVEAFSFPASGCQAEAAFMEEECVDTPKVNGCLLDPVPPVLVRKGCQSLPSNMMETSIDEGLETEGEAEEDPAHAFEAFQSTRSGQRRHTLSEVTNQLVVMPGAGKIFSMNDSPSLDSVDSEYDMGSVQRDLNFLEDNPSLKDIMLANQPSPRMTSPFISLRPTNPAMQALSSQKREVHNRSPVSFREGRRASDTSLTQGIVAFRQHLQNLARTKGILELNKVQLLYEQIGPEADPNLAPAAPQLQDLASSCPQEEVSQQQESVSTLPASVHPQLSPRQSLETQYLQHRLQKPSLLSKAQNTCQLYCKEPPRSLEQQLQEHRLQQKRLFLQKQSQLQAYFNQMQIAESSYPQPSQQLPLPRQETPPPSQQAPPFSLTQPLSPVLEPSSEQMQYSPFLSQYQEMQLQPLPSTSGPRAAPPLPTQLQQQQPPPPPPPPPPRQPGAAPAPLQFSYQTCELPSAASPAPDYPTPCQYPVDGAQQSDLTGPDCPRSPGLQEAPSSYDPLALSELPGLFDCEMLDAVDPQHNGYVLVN

[9] = molecular target: Serine/threonine-protein kinase SIK2 (Homo sapiens) (UniProt Q9H0K1); details: at 1 µM
[10] = molecular target: T2, Serine/threonine-protein kinase TBK1 (Homo sapiens) (UniProt Q9UHD2); details: at 0.1 µM
T2 sequence (whole entry): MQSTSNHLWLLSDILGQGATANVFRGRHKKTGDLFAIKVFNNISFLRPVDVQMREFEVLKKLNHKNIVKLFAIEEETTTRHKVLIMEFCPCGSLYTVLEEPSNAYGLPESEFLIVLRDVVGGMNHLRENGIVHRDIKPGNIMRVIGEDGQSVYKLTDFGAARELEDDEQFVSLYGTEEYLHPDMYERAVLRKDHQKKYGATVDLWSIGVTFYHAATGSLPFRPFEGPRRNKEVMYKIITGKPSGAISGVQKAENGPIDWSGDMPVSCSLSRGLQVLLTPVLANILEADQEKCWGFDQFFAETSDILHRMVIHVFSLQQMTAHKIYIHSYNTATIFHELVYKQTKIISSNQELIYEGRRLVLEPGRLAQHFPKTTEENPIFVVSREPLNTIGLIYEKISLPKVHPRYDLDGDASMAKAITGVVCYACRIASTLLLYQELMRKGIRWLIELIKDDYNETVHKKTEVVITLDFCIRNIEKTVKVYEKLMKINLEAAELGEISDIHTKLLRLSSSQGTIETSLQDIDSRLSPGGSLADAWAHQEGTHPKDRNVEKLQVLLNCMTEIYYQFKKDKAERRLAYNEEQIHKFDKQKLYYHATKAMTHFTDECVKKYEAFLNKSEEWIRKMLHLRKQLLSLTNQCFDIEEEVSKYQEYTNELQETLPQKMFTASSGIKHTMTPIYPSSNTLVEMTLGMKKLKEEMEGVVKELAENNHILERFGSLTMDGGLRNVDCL

[11] = molecular target: T2, Serine/threonine-protein kinase TBK1 (Homo sapiens); details: at 1 µM
[12] = molecular target: T3, Testis-specific serine/threonine-protein kinase 1 (Homo sapiens) (UniProt Q9BXA7); details: at 0.1 µM
T3 sequence (whole entry): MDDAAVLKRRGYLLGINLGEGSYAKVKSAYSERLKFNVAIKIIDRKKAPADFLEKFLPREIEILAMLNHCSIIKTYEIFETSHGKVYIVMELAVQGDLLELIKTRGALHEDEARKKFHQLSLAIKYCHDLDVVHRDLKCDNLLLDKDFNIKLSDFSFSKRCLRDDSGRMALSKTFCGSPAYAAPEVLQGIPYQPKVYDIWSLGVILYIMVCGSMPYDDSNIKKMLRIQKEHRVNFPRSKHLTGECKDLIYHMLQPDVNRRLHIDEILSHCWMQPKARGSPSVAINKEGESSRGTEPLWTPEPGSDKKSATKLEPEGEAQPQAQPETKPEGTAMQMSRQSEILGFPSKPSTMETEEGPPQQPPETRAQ

[13] = molecular target: T3, Testis-specific serine/threonine-protein kinase 1 (Homo sapiens); details: at 1 µM
[14] = molecular target: T4, Testis-specific serine/threonine-protein kinase 2 (Homo sapiens) (UniProt Q96PF2); details: at 0.1 µM
T4 sequence (whole entry): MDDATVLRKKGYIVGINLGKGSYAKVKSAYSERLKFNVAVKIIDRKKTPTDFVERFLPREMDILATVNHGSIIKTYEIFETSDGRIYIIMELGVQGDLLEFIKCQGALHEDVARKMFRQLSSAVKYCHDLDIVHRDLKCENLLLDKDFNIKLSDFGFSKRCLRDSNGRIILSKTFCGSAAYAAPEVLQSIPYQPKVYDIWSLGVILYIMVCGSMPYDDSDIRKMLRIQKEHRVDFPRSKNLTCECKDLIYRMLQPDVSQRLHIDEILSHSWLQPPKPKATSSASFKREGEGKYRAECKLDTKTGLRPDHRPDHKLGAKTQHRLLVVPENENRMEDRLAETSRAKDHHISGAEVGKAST

[15] = molecular target: T4, Testis-specific serine/threonine-protein kinase 2 (Homo sapiens); details: at 1 µM
[16] = molecular target: Casein kinase I isoform alpha (Homo sapiens) (UniProt P48729); details: at 0.1 µM
Casein kinase I isoform alpha (Homo sapiens), sequence (P48729 2-337 limits assumed): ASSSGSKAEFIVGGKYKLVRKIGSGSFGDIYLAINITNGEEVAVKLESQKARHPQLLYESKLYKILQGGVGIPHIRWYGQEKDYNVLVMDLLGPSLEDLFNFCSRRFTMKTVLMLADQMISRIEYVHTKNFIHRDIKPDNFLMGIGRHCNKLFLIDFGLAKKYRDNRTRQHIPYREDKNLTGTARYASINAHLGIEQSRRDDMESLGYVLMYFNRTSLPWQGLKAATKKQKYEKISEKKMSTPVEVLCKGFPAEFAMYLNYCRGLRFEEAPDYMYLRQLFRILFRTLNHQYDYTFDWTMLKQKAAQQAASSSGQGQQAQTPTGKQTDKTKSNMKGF

[17] = molecular target: Casein kinase I isoform alpha (Homo sapiens) (UniProt P48729); details: at 1 µM
[18] = molecular target: Casein kinase I isoform gamma-1 (Homo sapiens) (UniProt Q9HCP0); details: at 0.1 µM
Casein kinase I isoform gamma-1 (Homo sapiens), sequence (Q9HCP0 whole entry, looked up, canonical isoform): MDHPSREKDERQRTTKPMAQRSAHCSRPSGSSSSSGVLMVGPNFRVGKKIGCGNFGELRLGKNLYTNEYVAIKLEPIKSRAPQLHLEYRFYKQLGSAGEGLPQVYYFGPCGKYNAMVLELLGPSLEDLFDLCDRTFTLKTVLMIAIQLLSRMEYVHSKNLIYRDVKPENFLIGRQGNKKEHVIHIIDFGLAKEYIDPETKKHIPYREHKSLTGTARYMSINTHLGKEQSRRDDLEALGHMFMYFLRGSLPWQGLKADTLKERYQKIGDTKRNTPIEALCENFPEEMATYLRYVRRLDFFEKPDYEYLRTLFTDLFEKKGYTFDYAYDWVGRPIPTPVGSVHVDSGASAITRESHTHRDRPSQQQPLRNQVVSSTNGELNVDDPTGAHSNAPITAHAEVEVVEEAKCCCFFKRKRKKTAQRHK

[19] = molecular target: Casein kinase I isoform gamma-1 (Homo sapiens) (UniProt Q9HCP0); details: at 1 µM
[20] = molecular target: Casein kinase I isoform gamma-2 (Homo sapiens) (UniProt P78368); details: at 0.1 µM;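 further: values are mean inhibition figures reported as part of the GSK PKIS dataset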
Casein kinase I isoform gamma-2 (Homo sapiens), sequence (P78368 whole entry, looked up, canonical isoform): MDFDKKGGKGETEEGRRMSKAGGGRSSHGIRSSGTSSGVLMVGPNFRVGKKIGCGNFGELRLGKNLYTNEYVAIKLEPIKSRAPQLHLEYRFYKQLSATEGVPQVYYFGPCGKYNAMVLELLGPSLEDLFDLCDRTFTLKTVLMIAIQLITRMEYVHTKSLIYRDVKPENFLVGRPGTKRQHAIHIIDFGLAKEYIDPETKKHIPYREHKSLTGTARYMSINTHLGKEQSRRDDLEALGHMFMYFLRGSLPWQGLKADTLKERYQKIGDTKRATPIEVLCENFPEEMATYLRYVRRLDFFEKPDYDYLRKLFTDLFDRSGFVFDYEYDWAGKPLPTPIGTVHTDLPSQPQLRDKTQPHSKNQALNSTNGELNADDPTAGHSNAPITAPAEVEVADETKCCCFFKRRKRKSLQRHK

Serine/threonine-protein kinase pim-2 (Homo sapiens), sequence (Q9P1W9 whole entry, looked up): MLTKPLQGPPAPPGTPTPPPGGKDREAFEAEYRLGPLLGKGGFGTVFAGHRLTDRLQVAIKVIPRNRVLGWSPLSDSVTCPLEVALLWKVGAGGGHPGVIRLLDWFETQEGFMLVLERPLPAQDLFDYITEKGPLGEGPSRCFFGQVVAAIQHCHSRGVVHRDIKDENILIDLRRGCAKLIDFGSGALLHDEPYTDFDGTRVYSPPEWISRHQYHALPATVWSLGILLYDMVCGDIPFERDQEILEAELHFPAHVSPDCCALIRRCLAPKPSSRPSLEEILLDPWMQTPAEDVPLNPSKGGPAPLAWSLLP

Row | SMILES | inhibition [1] | inhibition [2] | inhibition [3] | inhibition [4] | inhibition [5] | inhibition [6] | inhibition [7] | inhibition [8] | inhibition [9] | inhibition [10] | inhibition [11] | inhibition [12] | inhibition [13] | inhibition [14] | inhibition [15] | inhibition [16] | inhibition [17] | inhibition [18] | inhibition [19] | inhibition [20]
1 | COC(=O)Nc1nc2cc(Oc3ccc(NC(=O)Nc4ccccc4)cc3)ccc2[nH]1 | 0.64% | -0.27% | 0.79% | 1.73% | 2.59% | 1.17% | 7.79% | 1.28% | 9.23% | -0.2% | 2.25% | 3.86% | 4.03% | 2.21% | 4.11% | 0.93% | 2.7% | 2.12% | 2.12% | 2.17%
2 | CS(=O)(=O)Nc1ccc(-c2cc(-c3ccccc3)cc(C(N)=O)c2N)cc1 | 0.82% | 0.62% | 1.22% | 0.73% | 3.19% | 1.69% | 7.99% | -1.02% | 3.58% | 1.82% | 2.08% | 2.3% | 2.85% | 0.46% | 1.61% | 0.02% | 2.47% | 0.73% | 0.84% | 0.2%
3 | NC(=O)c1ccc2c(-c3ccnc(NCCCO)n3)c(-c3ccc(F)cc3)nn2c1 | 1.11% | -0.5% | -0.27% | 1.47% | 1.16% | 3.64% | 16% | 9.22% | 40.4% | 4.13% | 4.69% | 3.95% | 3.68% | 2.67% | 2.23% | 25.3% | 67.6% | 7.1% | 19.8% | 5.87%
4 | CS(=O)(=O)CCNCc1ccoc1-c1ccc2ncnc(Nc3ccc(OCc4ccccc4)cc3)c2c1 | -0.21% | 0.58% | -0.84% | 0.44% | 0.78% | 2.99% | 4.48% | -0.71% | -0.59% | 0.39% | -2.25% | 0.51% | 0.84% | 1.17% | 0.75% | 1.49% | -0.39% | 0.5% | 1.25% | 0.24%
5 | CCN1CCC(C(=O)Nc2n[nH]c3nnc(-c4cccc(F)c4F)cc23)CC1 | 0.25% | -0.6% | 2.08% | 0.03% | -0.34% | -3.64% | 0.15% | -2.38% | -0.5% | 0.48% | 0.85% | -0.97% | -0.75% | 0.04% | 0.43% | -1.81% | -0.5% | 1.73% | -0.13% | -0.42%
6 | COC(=O)Nc1nc2ccc(Oc3ccc(NC(=O)Nc4cc(C(F)(F)F)ccc4F)cc3)cc2s1 | 0.12% | 0.39% | 0.5% | 0.07% | -0.36% | -0.78% | 0.54% | 0.97% | -6.65% | -0.35% | -0.01% | 0.44% | 1.02% | -1.47% | 0.19% | -1.12% | 3.01% | -0.2% | -0.02% | -0.36%
7 | Cc1nnc(-c2cccc(-c3ccc(C(=O)NCC4CC4)cc3)c2)o1 | 1.27% | 1.21% | 5.19% | 2.14% | 4.28% | 7.04% | 10.7% | 12.9% | 5.76% | 2.51% | 6.92% | 4.11% | 5.87% | 2.89% | 3.75% | 1.99% | 5.86% | 4.47% | 4.29% | 2.71%
8 | Nc1nonc1-c1nc2cnccc2n1C1CC1 | 11.3% and 9.18% | 3.94% and 4.22% | 30.6% and 32.5% | 0.67% and 1.06% | -0.55% and 4.15% | 6.64% and 2.66% | 8.35% and 5.12% | 0.75% and 5.71% | 5.93% and 2.36% | 7.96% and 1.98% | 15.3% and 9% | 3.32% and 4.38% | 14.5% and 17.5% | 1.12% and 1.1% | -1.21% and 1.4% | 6.95% and 4.09% | 6.23% and 9.54% | 3.2% and -1.18% | 3.96% and -0.27% | 1.76% and -1.82%
9 | CC1=C(C(=O)Nc2ccc3[nH]nc(C)c3c2)C(c2ccc(C(F)(F)F)cc2)CC(=O)N1 (stereo not given) | 0.55% | 0.17% | -2.32% | 0.34% | -0.66% | 0.72% | 1.39% | 4.07% | 0.64% | -1.52% | 3.52% | 1.88% | 0.25% | 1.4% | -4.29% | 2.09% | 3.07% | 1.96% | 3.62% | 1.19%
10 | Cc1ccc(-c2cc3c(NC(=O)C4CC4)ncnc3o2)cc1 | 1.12% | -0.12% | 4.13% | 0.83% | 0.27% | 6.5% | 7.93% | -1.22% | 3.33% | 3.64% | 10.1% | 3.8% | 4.18% | 1.75% | 0.28% | 4.85% | 5.25% | 3.74% | 4.78% | 2.32%
11 | c1cnn2ncc(-c3ccnc(NCCCN4CCOCC4)n3)c2c1 | -1.06% | -0.56% | -0.85% | 1.09% | 1.07% | 3.47% | 6.56% | 3.35% | 2.87% | 0.82% | 1.95% | 3.58% | 2.58% | 2.3% | 1.85% | 2.74% | 16.4% | 3.57% | 4.83% | 3.07%
12 | CCCNc1cccc(-n2ncc3c(N/N=C/c4ccncc4)ncnc32)c1 | 0.32% | 3.58% | 4.06% | 0.95% | 1.6% | 3.14% | 9.54% | -0.68% | 21.1% | 2.22% | 20.2% | 1.42% | 6.17% | 0.21% | 3.17% | 0.14% | 1.89% | 0.84% | 1.57% | 1.79%
13 | CN1CCC(C(=O)Nc2n[nH]c3nc(-c4ccc(O)cc4)c(Br)cc23)CC1 | 14.5% and 16.5% | 8.95% and 8.97% | 48.5% and 44.8% | 1.61% and 0.79% | 3.66% and 0.86% | 3.1% and 1.53% | 9.27% and 8.23% | 7.89% and -2.04% | 9.87% and 5.33% | 4.48% and 3.27% | 6.1% and 2.08% | 5.11% and 0.23% | 7.56% and 2.61% | 3.45% and 1.03% | 5.78% and 1.94% | 2.56% and 1.97% | 5.54% and 3% | 0.95% and 1.75% | 4.18% and 2.3% | 1.05% and 1.85%

From ChEMBL document CHEMBL1961873, “Compounds: GSK PKIS; Assays: Nanosyn kinase panel” (2012)
